Records with an inconclusive call do not appear. Activity calls are given as the source filed them. Calls follow the shape of the dose curve; as a rule, active = well fitted curve in the direction sought with a large enough effect; inconclusive = small, poorly fitted or top-dose-only effect, or another doubt; inactive = no such curve, though single readings can be large or run the other way.
Target: 4-diphosphocytidyl-2-C-methyl-D-erythritol kinase, chloroplastic (Arabidopsis thaliana) (UniProt O81014)
Sequence (O81014 whole entry, looked up): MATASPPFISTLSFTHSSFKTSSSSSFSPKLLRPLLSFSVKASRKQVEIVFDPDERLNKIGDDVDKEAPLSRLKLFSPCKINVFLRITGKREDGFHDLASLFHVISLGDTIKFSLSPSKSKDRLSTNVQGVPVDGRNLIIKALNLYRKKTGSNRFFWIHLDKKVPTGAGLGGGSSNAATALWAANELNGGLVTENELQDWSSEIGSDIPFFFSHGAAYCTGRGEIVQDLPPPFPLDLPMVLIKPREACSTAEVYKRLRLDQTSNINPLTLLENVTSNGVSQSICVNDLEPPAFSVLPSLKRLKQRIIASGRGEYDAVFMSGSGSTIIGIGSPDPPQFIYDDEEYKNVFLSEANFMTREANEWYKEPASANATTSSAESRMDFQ
Experiment: Confirmatory Assay for Inhibitors of Human Galactokinase (GALK): CDP-Me assay counterscreen
Settings: ATP depletion, Kinase-Glo luminescence
Outline: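 Luminescent read-out of ATP remaining (Kinase-Glo Plus) after 1 h at room temperature. Reaction: 0.25 ug/mL CDP-Me kinase, ATP 15 uM, CDP-ME 30 uM, HEPES pH8.0 buffer containing MgCl2, KCl, DTT and BSA.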

Structure (SMILES): Cc1cc2c(C(C)C)c(O)c(O)c(C=O)c2c(O)c1-c1c(C)cc2c(C(C)C)c(O)c(O)c(C=O)c2c1O
- Potency: 47.3 µM (active)

From PubChem BioAssay AID2017 (National Center for Advancing Translational Sciences (NCATS), 2009)
